# NALP3 yeast inh: blocks the NALP3 inflammasome reconstituted in yeast; inhibition, % at 10 µM; 0.39% of 330,000 active; Yeast reconstituted NLRP3/ASC/caspase-1, beta-gal luminescence, 24 h;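 active = inhibition of 50% or more; inactive = inhibition below 50%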
# HDAC3 inh: blocks human histone deacetylase 3; AID 2718; 0.15% of 320,000 active; recombinant HDAC3, fluorogenic peptide/trypsin coupled, fluorescence; inhibition, % at 8.3 µM; O15379; in the data active = inhibition above about 26%, passing the limit was not always enough; inconclusive = no clear call, values can overlap the other calls
# NALP1 yeast inh: blocks the NALP1 inflammasome reconstituted in yeast; S. cerevisiae NALP1/ASC/caspase-1 growth, X-gal OD620, 72 h; 0.61% of 280,000 active; inhibition, % at 10 µM; in the data active = inhibition mostly above about 24%, no sharp cut-off; inactive = mostly below about 32%
# PolyA inh: inhibitors of polyadenylation in S. cerevisiae. S. cerevisiae SKY197-pL101 polyadenylation reporter, beta-gal luminescence; efflux-impaired pdr1/pdr3 knockout yeast; score 100 = 6 SD above DMSO. activity score, % at 12 µM. 0.02% of 300,000 active. AID 1875;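 active = lowest replicate activity score at least 50, where 100 means six control SD above control mean; inconclusive = lowest score under 50 but half or more replicates reach 50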;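 also: yeast exposed to compound for 9 h at 30 °C; higher score means more reporter readthrough which indicates perturbed polyadenylation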
# Efflux pump mplx: blocks antifungal efflux pumps in multiplex yeast assay; AID 485275; S. cerevisiae Candida pump triplex, Nile Red efflux; 0.44% of 330,000 active; inhibition, % at 10 µM;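 active = plate passing quality check with inhibition over a set limit, or well fluorescence over plate mean plus 4 SD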;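 also: Nile Red retained in pooled yeast measured as flow cytometry median fluorescence; higher means more Nile Red kept so more efflux inhibition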
# GASC-1 inh: blocks human GASC-1 demethylase activity. GST-JMJD2C(1-420) H3K9me3 demethylation, DELFIA europium. inhibition, % at 2.35 µM. 0.069% of 330,000 active. AID 2099;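 active = more than half of a compound's replicate wells show inhibition beyond 50%, single wells judged on their own value; inconclusive = some, but no more than half, of replicates pass 50% inhibition; inactive = no replicate passes 50% inhibition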;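 also: signal counts dimethyl H3K9 product captured on neutravidin plate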
# Target sequence (Q9H3R0 1-420 limits assumed): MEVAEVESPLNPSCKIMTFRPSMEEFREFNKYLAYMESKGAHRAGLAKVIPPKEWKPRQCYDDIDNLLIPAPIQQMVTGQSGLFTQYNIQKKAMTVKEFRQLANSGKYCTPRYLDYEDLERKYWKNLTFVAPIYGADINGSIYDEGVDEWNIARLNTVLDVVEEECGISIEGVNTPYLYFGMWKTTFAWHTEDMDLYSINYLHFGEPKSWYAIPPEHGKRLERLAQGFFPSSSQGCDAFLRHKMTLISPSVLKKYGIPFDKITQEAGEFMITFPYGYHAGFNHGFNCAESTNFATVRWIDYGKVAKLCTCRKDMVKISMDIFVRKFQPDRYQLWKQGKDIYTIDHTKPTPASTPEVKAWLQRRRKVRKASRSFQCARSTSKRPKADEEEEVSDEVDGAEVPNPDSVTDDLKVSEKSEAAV
# Yeast cmpd fluor: counter-screen for efflux pump inhibitors: compound fluorescence | shares compounds with Efflux pump mplx | S. cerevisiae AD/pABC3, flow cytometry | fluorescence ratio to DMSO, % at 10 µM | 4% of 1,700 active | AID 588517;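 active = fluorescence ratio to DMSO above its plate's cutoff, the plate mean ratio plus 5 SD, cut at about 210% in these data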;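 also: unstained yeast with no Nile Red so the signal is compound autofluorescence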
# CaMdr1 efflux inh: blocks the Candida albicans Mdr1 efflux pump in yeast; shares compounds with Efflux pump mplx; S. cerevisiae AD/CaMDR1, Nile Red efflux, flow cytometry; inhibition, % at 10 µM; 1% of 1,700 active; AID 588518; in the data active = inhibition above about 26%;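 also: higher means more Nile Red retained so more efflux inhibition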
# Cdr2 pump inh: inhibitors of Candida albicans Cdr2 efflux pump. shares compounds with Efflux pump mplx. S. cerevisiae AD/CaCDR2, Nile Red retention, flow cytometry. Nile Red retention ratio vs DMSO, % at 10 µM. 4% of 1,700 active. AID 588520; in the data active = Nile Red retention ratio vs DMSO above about 190%;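 also: higher ratio means more blocking of Cdr2 efflux of the dye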
# CaCdr1 efflux inh: blocks the Candida albicans Cdr1 efflux pump in yeast. S. cerevisiae AD/CaCDR1, Nile Red efflux, flow cytometry. 1% of 1,700 active. shares compounds with Efflux pump mplx. inhibition, % at 10 µM. AID 588522;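 active = inhibition above the screen-wide mean plus twice its standard deviation, cut at about 32% in these data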
# Hits are given with their value; n = inactive; u = inconclusive; x = no result shown. An excerpt weighted towards active compounds, which were near 1.5% of everything screened.
SMILES,NALP3 yeast inh,HDAC3 inh,NALP1 yeast inh,PolyA inh,Efflux pump mplx,GASC-1 inh,Yeast cmpd fluor,CaMdr1 efflux inh,Cdr2 pump inh,CaCdr1 efflux inh
Cc1ccc(C(=O)NCC(=O)OC(C)C(=O)Nc2ccc(N(C)C)cc2)cc1C (centres undefined),n,n,n,n,n,n,x,x,x,x
Cc1cc(C)nc(SCCn2c(N3CC(C)OC(C)C3)nc3c2c(=O)n(C)c(=O)n3C)n1 (centres undefined),n,n,n,n,n,n,x,x,x,x
COCCOC(=O)c1c(C)oc2ccc(NS(=O)(=O)c3ccc(F)cc3)cc12,n,n,x,n,0.4,n,n,n,n,n
CN(C)/C=C/C1=C([N+](=O)[O-])C(c2cccc([N+](=O)[O-])c2)NC(=O)N1 (centres undefined),n,n,x,n,n,n,x,x,x,x
CCCc1cc(=O)oc2cc(C)cc(OCC(=O)Nc3cccnc3)c12,n,n,n,n,n,n,x,x,x,x
O=C(C1CCC1)N1CCc2cc(S(=O)(=O)NCCN3CCN(c4ccccc4F)CC3)ccc21,n,n,n,n,1.1,n,n,n,n,n
Cc1cccc(N2CC(C(=O)Nc3ccc4c(c3)OCCO4)CC2=O)c1C (centres undefined),n,n,n,n,n,n,x,x,x,x
Cc1ccc(S(=O)(=O)CCSc2nccn2C)cc1,n,n,n,n,3.3,n,n,n,n,n
CC(C)c1ccc(NC2CCCN(C(=O)C3=NN(C)C(=O)CC3)C2)cc1 (centres undefined),n,n,n,n,n,n,x,x,x,x
O=C1/C(=C\c2cc([N+](=O)[O-])ccc2O)SC(=S)N1Cc1ccc(Cl)cc1,x,n,n,n,0.7,n,507.2,n,232.0,n
Cc1nn(C(=O)Cn2ccc([N+](=O)[O-])n2)c(C)c1Cl,n,n,n,n,n,n,x,x,x,x
Cc1ccc(C(=O)Nc2ncc3c(n2)CC(c2ccco2)CC3=O)cc1 (centres undefined),n,n,n,n,9.0,n,n,n,n,n
Cc1cc(Cl)c(OCCCn2ccnc2)c(Br)c1,n,n,49.8,n,15.7,n,n,n,n,n
Cc1cc(NC(=O)CCC(=O)N(c2cccnc2)C(C(=O)NC2CCCC2)c2ccccc2)no1 (centres undefined),n,n,n,n,n,n,n,n,n,n
COc1ccc(NC(=O)CSC(C)c2nc3ccccc3c(=O)[nH]2)cc1 (centres undefined),n,n,n,n,n,n,x,x,x,x
COc1ccc(NC(=O)CS(=O)CC(=O)Nc2cccnc2)cc1 (centres undefined),n,n,n,n,n,n,x,x,x,x
Cc1ccc(S(=O)(=O)N2CCC(C(=O)N[C@@H](C)C(=O)Nc3ccc(F)cc3)CC2)cc1,n,n,n,n,0.8,n,n,n,n,n
CCC(Sc1nc2cc(OC)c(OC)cc2c(=O)n1CCc1ccc(OC)c(OC)c1)C(=O)NCCOC (centres undefined),n,n,n,n,1.3,n,n,n,n,n
Cc1ccc(S(=O)(=O)N2CCOCC2)cc1C(=O)OCC(=O)c1c(N)n(C)c(=O)n(C)c1=O,n,n,x,x,n,n,x,x,x,x
COc1cccc(NC(=O)C(=O)N/N=C/c2cc(C)n(-c3ccc(Cl)c(Cl)c3)c2C)c1,n,n,n,n,0.7,n,n,n,n,n
COc1cc(/C(C#N)=C/c2cccc3ccccc23)c([N+](=O)[O-])cc1OC,n,n,n,n,5.5,n,n,n,n,n
O=C(NC1=NCCS1)c1cccc(S(=O)(=O)N2CCOCC2)c1,n,n,x,x,n,n,x,x,x,x
O=C1C(=O)N(CC2CCCO2)C(c2ccccc2[N+](=O)[O-])/C1=C(/O)c1ccccc1 (centres undefined),n,u,n,n,1.4,n,n,n,n,n
c1ccc2c(N3CCCCC3)nc(N3CCCC3)nc2c1,n,n,n,n,n,n,x,x,x,x
O=C(COC(=O)/C=C/c1cccc(F)c1)Nc1cccc(S(=O)(=O)NC2=NCCCCC2)c1,n,n,x,x,n,n,x,x,x,x

# Screening results deposited in PubChem BioAssay by several laboratories.
